Where “and” joins values, the source holds several entries; their conditions need not be identical. Equal entries are not always repeated. Compounds without any hit were thinned out: in the full panel of roughly 79,000, 15% have a hit. Some compounds were tested as several samples or in several runs, with calls that do not always agree. Calls of active or inactive are those of the source. No stated cut-off is given here; in the data, active means growth inhibition above about 70%; inactive means the rest.
How the values were obtained:
[1] = NCI Yeast Anticancer Drug Screen. Data for the rad50 strain (AID 155);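 further: 0% = growth of vehicle-only cultures of the same strain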; settings: S. cerevisiae rad50 strain growth inhibition; at 50.0 µM; stronger effect = higher value
Method in brief: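 Vehicle-treated cultures provide the reference for the growth inhibition reported for compound-exposed, repair-deficient yeast.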

[2] = NCI Yeast Anticancer Drug Screen. Data for the mec2-1 strain (AID 157); settings: S. cerevisiae mec2-1 strain, at 50.0 µM, stronger effect = higher value
Method in brief: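 Cells of the genetically defined mec2-1 yeast strain are incubated with test compound. Inhibition of growth is calculated against vehicle-treated controls.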

[3] = NCI Yeast Anticancer Drug Screen. Data for the sgs1 mgt1 strain (AID 161);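 further: 0% = growth of cultures given vehicle only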; settings: S. cerevisiae sgs1 mgt1 strain, at 50.0 µM, stronger effect = higher value
Method in brief: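 Read-out: growth inhibition vs vehicle controls. Cells: mutant yeast strain deficient in DNA damage repair.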

[4] = NCI Yeast Anticancer Drug Screen. Data for the cln2 rad14 strain (AID 165);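 further: 0% = growth equal to vehicle treated cultures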; settings: S. cerevisiae cln2 rad14 strain, at 50.0 µM, stronger effect = higher value
Method in brief: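 The screen exposed genetically defined yeast (cln2 rad14) to test compounds and scored growth inhibition relative to vehicle-treated controls.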

[5] = NCI Yeast Anticancer Drug Screen. Data for the bub3 strain (AID 167); settings: S. cerevisiae bub3 mutant strain, at 50.0 µM, stronger effect = higher value
Method in brief: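 Mutant yeast screening strain plus compound; vehicle-treated cultures serve as the 0% inhibition reference.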

[6] = NCI Yeast Anticancer Drug Screen. Data for the mlh1 rad18 strain (AID 175); settings: S. cerevisiae mlh1 rad18 strain growth inhibition; at 50.0 µM; stronger effect = higher value
Method in brief: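 Compound-treated yeast growth, normalised to vehicle controls. Strain bears defined DNA repair mutations.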

OCC12COCN1COC2
growth inhibition [1]: 8.4% (inactive) | growth inhibition [2]: -15.9% (inactive) | growth inhibition [3]: -23.6% (inactive) | growth inhibition [4]: -14% (inactive) | growth inhibition [5]: -0.4% (inactive) | growth inhibition [6]: -31.9% (inactive)

C=C(C)C1(CC(C)C)C(=O)NC(=O)NC1=O
growth inhibition [1]: 7.4% (inactive) and 2.9% (inactive) | growth inhibition [2]: 6.4% (inactive) and 0.4% (inactive) | growth inhibition [3]: -7.55% (inactive) and 1.75% (inactive) | growth inhibition [4]: 2.3% (inactive) and -2.6% (inactive) | growth inhibition [5]: -14.8% (inactive) and 8.15% (inactive) | growth inhibition [6]: -5.9% (inactive) and -4.3% (inactive)

c1ccc(C2=NCN3CC23c2ccccc2)cc1 (stereo not drawn)
growth inhibition [1]: -3.6% (inactive) | growth inhibition [2]: 2.2% (inactive) | growth inhibition [3]: 14.4% (inactive) | growth inhibition [4]: 13.4% (inactive) | growth inhibition [5]: -48.8% (inactive) | growth inhibition [6]: 3.45% (inactive)

[O-]c1n[n+](C2CCCCC2)no1
growth inhibition [1]: -11.4% (inactive) | growth inhibition [2]: -7.6% (inactive) | growth inhibition [3]: -45.7% (inactive) | growth inhibition [4]: -31.1% (inactive) | growth inhibition [5]: 2.4% (inactive) | growth inhibition [6]: -13.4% (inactive)

C/C(=C\COc1ccc2ccc(=O)oc2c1)C1=CC(=O)C(C)(C)O1
growth inhibition [1]: -2.65% (inactive) | growth inhibition [2]: -17.2% (inactive) | growth inhibition [3]: 18.9% (inactive) | growth inhibition [4]: 9.85% (inactive) | growth inhibition [5]: -14.8% (inactive) | growth inhibition [6]: 12.2% (inactive)

Cc1c(Cl)cccc1NC(=O)C(=O)C1C(=O)NC(=O)NC1=O
growth inhibition [1]: -10.8% (inactive) | growth inhibition [2]: -10.8% (inactive) | growth inhibition [3]: -13.8% (inactive) | growth inhibition [4]: -6% (inactive) | growth inhibition [5]: -17.8% (inactive) | growth inhibition [6]: -17.9% (inactive)

Brc1ccc(NP(Br)(c2ccccc2)(c2ccccc2)c2ccccc2)cc1
growth inhibition [1]: 52.8% (inactive) | growth inhibition [2]: 5.6% (inactive) | growth inhibition [3]: 58% (inactive) | growth inhibition [4]: 11.8% (inactive) | growth inhibition [5]: 11.9% (inactive) | growth inhibition [6]: 20.1% (inactive)

CCN(CCCl)c1cccc(NC(=O)c2ccc(C(=O)Nc3cccc(CN(C)C)c3)cc2)c1
growth inhibition [1]: 5.55% (inactive) | growth inhibition [2]: -6.3% (inactive) | growth inhibition [3]: 20.5% (inactive) | growth inhibition [4]: -1.95% (inactive) | growth inhibition [5]: -14.4% (inactive) | growth inhibition [6]: 26.3% (inactive)

CCC/C=C/C=C/C(=O)OC1/C(=C/C(=O)OC)CC2CC(C(C)O)OC(=O)CC(O)CC3CC(OC(C)=O)C(C)(C)C(O)(CC4C/C(=C/C(=O)OC)CC(/C=C/C(C)(C)C1(O)O2)O4)O3 (stereo not drawn)
growth inhibition [1]: 15.7% (inactive) | growth inhibition [2]: -5.2% (inactive) | growth inhibition [3]: -7.85% (inactive) | growth inhibition [4]: 21.3% (inactive) | growth inhibition [5]: 6.15% (inactive) | growth inhibition [6]: 23.1% (inactive)

Cc1c2ccccc2c(CNCCSCCCl)c2ccc3ccccc3c12
growth inhibition [1]: 97.2% (active) | growth inhibition [2]: 98.5% (active) | growth inhibition [3]: 98.4% (active) | growth inhibition [4]: 98.3% (active) | growth inhibition [5]: 97.5% (active) | growth inhibition [6]: 98.8% (active)

CNC(=O)c1cc(N(CCCl)CCCl)c([N+](=O)[O-])cc1[N+](=O)[O-]
growth inhibition [1]: -3.15% (inactive) | growth inhibition [2]: -17.5% (inactive) | growth inhibition [3]: -6.05% (inactive) | growth inhibition [4]: 10% (inactive) | growth inhibition [5]: -3.15% (inactive) | growth inhibition [6]: 19.4% (inactive)

CCC(C)C1NC(=O)C2CCCN2C(=O)C(CC2CO2)OC(=O)CCNC(=O)C(C)N(C)C(=O)C(C(C)C)N(C)C1=O (stereo not drawn)
growth inhibition [1]: 55.1% (inactive) | growth inhibition [2]: 5.15% (inactive) | growth inhibition [3]: 41.2% (inactive) | growth inhibition [4]: 31.6% (inactive) | growth inhibition [5]: 36% (inactive) | growth inhibition [6]: 28.8% (inactive)

COc1ccc2[nH]cc(CCN)c2c1
growth inhibition [1]: 3.95% (inactive) | growth inhibition [2]: -12.4% (inactive) | growth inhibition [3]: -13.5% (inactive) | growth inhibition [4]: -10.4% (inactive) | growth inhibition [5]: 3.6% (inactive) | growth inhibition [6]: -24.1% (inactive)

Cc1cc2c(C(C)C)c(O)c(O)c(C=O)c2c(O)c1-c1c(C)cc2c(C(C)C)c(O)c(O)c(C=O)c2c1O
growth inhibition [1]: 47.7% (inactive) and 59.2% (inactive) | growth inhibition [2]: 52.6% (inactive) and 71.2% (active) | growth inhibition [3]: 41.1% (inactive) and 46.5% (inactive) | growth inhibition [4]: 47.6% (inactive) and 67.5% (inactive) | growth inhibition [5]: 49.1% (inactive) and 43.6% (inactive) | growth inhibition [6]: 60.2% (inactive) and -27% (inactive)

CCN(CC)C(=O)N1CC2CCC(C1)N2C
growth inhibition [1]: -4.6% (inactive) | growth inhibition [2]: 3.55% (inactive) | growth inhibition [3]: -6.9% (inactive) | growth inhibition [4]: -5.45% (inactive) | growth inhibition [5]: -9.95% (inactive) | growth inhibition [6]: -10.2% (inactive)

CCOP(=O)(OCC)C(N)Cc1ccc(OC)c(OC)c1 (stereo not drawn)
growth inhibition [1]: -3.85% (inactive) | growth inhibition [2]: -4% (inactive) | growth inhibition [3]: 2.35% (inactive) | growth inhibition [4]: 19.9% (inactive) | growth inhibition [5]: 13% (inactive) | growth inhibition [6]: -16.6% (inactive)

O=[N+]([O-])c1c(F)cc(F)c([N+](=O)[O-])c1F
growth inhibition [1]: -29.5% (inactive) | growth inhibition [2]: -6.15% (inactive) | growth inhibition [3]: -11.6% (inactive) | growth inhibition [4]: -28.2% (inactive) | growth inhibition [5]: -4.75% (inactive) | growth inhibition [6]: 52.9% (inactive)

CC12CCC3C(CCC4(O)C=CCCC34C=O)C1(O)CC(O)C2c1ccc(=O)oc1 (stereo not drawn)
growth inhibition [1]: -28.1% (inactive) | growth inhibition [2]: -46.9% (inactive) | growth inhibition [3]: -12.7% (inactive) | growth inhibition [4]: -15.8% (inactive) | growth inhibition [5]: -53.9% (inactive) | growth inhibition [6]: -16.2% (inactive)

C[CH2][Sn]([c]1ccccc1)[c]1ccccc1
growth inhibition [1]: 33.1% (inactive) | growth inhibition [2]: 39.2% (inactive) | growth inhibition [3]: 40.3% (inactive) | growth inhibition [4]: 3.65% (inactive) | growth inhibition [5]: 35.5% (inactive) | growth inhibition [6]: 47.1% (inactive)

c1ccc(-c2ccc([As](c3ccccc3)c3ccccc3)cc2)cc1
growth inhibition [1]: 11.4% (inactive) | growth inhibition [2]: 4.5% (inactive) | growth inhibition [3]: 19.6% (inactive) | growth inhibition [4]: 3.85% (inactive) | growth inhibition [5]: 7.6% (inactive) | growth inhibition [6]: 11.8% (inactive)

COC(=O)C1C(c2ccc(-c3ccccc3)cc2)N1C1CCCCC1 (stereo not drawn)
growth inhibition [1]: 7.7% (inactive) | growth inhibition [2]: 19.8% (inactive) | growth inhibition [3]: 2.9% (inactive) | growth inhibition [4]: -2.05% (inactive) | growth inhibition [5]: -4% (inactive) | growth inhibition [6]: 1.85% (inactive)

Cc1c([N+](=O)[O-])cc2c(c1[N+](=O)[O-])C(C)(C)CC2(C)C
growth inhibition [1]: -18.9% (inactive) | growth inhibition [2]: -22.5% (inactive) | growth inhibition [3]: -9.2% (inactive) | growth inhibition [4]: 10.4% (inactive) | growth inhibition [5]: 14.8% (inactive) | growth inhibition [6]: -6.3% (inactive)

C[C@H]1CC(=O)C[C@@H]2CC[C@@H]3[C@H](CC[C@]4(C)C(OC(=O)c5cccc6c(=O)c7ccccc7[nH]c56)CC[C@@H]34)[C@]21C (stereo partly drawn)
growth inhibition [1]: 42.4% (inactive) | growth inhibition [2]: 22% (inactive) | growth inhibition [3]: 45.6% (inactive) | growth inhibition [4]: 41.9% (inactive) | growth inhibition [5]: 5.2% (inactive) | growth inhibition [6]: 40.9% (inactive)

Source: PubChem BioAssay (NCI)
